Measured values reported in PubChem BioAssay (EPA / NIEHS).
Active and inactive are the calls of the source. The calls were made as follows: active = hit-call score of the fitted dose curve at least 0.9, where 1 is the maximum; inactive = score below 0.9.

Legend:
[1] = Tanguay_ZF_120hpf_ANY: Oregon State University Tanguay Lab 120 Hour Post-fertilization zebrafish Assay for Any Mortality and Malformation (AID 2284404)
How it was run: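 Dechorionated Tropical 5D wild-type embryos, one per well from 6 hpf, static exposure in sealed, dark plates at 28C until 120 hpf, 0.64% DMSO final. Brightfield scoring of mortality and malformations as binary presence/absence, pooling 13 morphology endpoints.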

[2] = CCTE_Padilla_ZF_Score.Edema: CCTE's 144 Hour Post-fertilization zebrafish Assay Score for Edema Malformation, Padilla Lab (AID 2284406)
How it was run: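 Wild-type zebrafish embryos, one per well in Hanks' solution, dosed at 6-8 hpf, sealed and reared at 26C on a 14:10 h cycle; rinsed on 5 dpf. At 6 dpf, blinded assessors scored edema by stereomicroscopy.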

[3] = CCTE_Padilla_ZF_Score.Spine: CCTE's 144 Hour Post-fertilization zebrafish Assay Score for Spine Malformation, Padilla Lab (AID 2284407)
How it was run: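 Wild-type zebrafish embryos, one per well in Hanks' solution, dosed at 6–8 hpf in sealed plates at 26C, 14:10 h light:dark; rinsed at 5 dpf. Two blinded assessors scored spinal defects by stereomicroscopy at 6 dpf; fitted versus DMSO.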

[4] = CCTE_Padilla_ZF_Score.Swim_bladder: CCTE's 144 Hour Post-fertilization zebrafish Assay Score for Swim Bladder Malformation, Padilla Lab (AID 2284408)
How it was run: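 Wild-type zebrafish embryos, one per well in 10% Hanks', dosed at 6–8 hpf, sealed, reared at 26C and rinsed at 5 dpf. Blinded assessors scored uninflated swim bladder by stereomicroscopy at 6 dpf, relative to DMSO.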

[5] = CCTE_Padilla_ZF_Score.Position: CCTE's 144 Hour Post-fertilization zebrafish Assay Score for Position, Padilla Lab (AID 2284409)
How it was run: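 Wild-type zebrafish embryos (with chorions) exposed singly from 6–8 hpf in sealed wells of Hanks' solution at 26C, rinsed at 5 dpf. At 6 dpf, blinded assessors scored abnormal water-column position by brightfield stereomicroscopy, relative to DMSO.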

[6] = CCTE_Padilla_ZF_Score.Living: CCTE's 144 Hour Post-fertilization zebrafish Assay Score for Viability, Padilla Lab (AID 2284410);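 also: larval death at 6 dpf judged by absent heartbeat or coagulation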
How it was run: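 Wild-type zebrafish embryos were exposed singly from 6–8 hpf in sealed wells of Hanks' solution at 26C, then rinsed at 5 dpf. At 6 dpf, blinded assessors scored mortality (no heartbeat or coagulation) by stereomicroscopy, fitted against DMSO.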

[7] = CCTE_Padilla_ZF_Score.General: CCTE's 144 Hour Post-fertilization zebrafish Assay Score for General Malformation, Padilla Lab (AID 2284411)
How it was run: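 Wild-type zebrafish embryos were plated singly at 6-8 hpf in 10% Hanks' and exposed in sealed wells at 26C until rinsed on 5 dpf. At 6 dpf two blinded assessors scored mortality, hatching and malformations by stereomicroscopy; gain-of-signal versus DMSO.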

Question: Which AC50 [1] does the source give for `NC(=O)C(F)(F)C(F)(F)C(F)(F)C(F)(F)C(F)(F)C(F)(F)C(F)(F)F` here?
Answer: The AC50 was 43.4 µM (active).

Question: And the outcome [2]?
Answer: The outcome was “inactive”.

Question: What about the outcome [3] of the same molecule?
Answer: Its outcome is “inactive”.

Question: What about the outcome [4] of the same molecule?
Answer: The outcome was “inactive”.

Question: What about the outcome [5] of the same molecule?
Answer: The outcome was “inactive”.

Question: What about the outcome [6] of the same molecule?
Answer: Its outcome is “inactive”.

Question: And the outcome [7]?
Answer: Its outcome is “inactive”.

Question: Which results are given for `C=CC(=O)OCC(F)(F)C(F)(F)C(F)(F)COC(=O)C=C`?
Answer: AC50 [1]: 5.92 µM (active); outcome [2]: inactive; outcome [3]: inactive; outcome [4]: inactive; outcome [5]: inactive; AC50 [6]: 10 µM (active); outcome [7]: inactive

Question: Which results are given for `C=CC(=O)OCC(F)(F)C(F)(F)C(F)(F)C(F)(F)C(F)(F)C(F)(F)C(F)(F)C(F)F`?
Answer: outcome [1]: inactive; outcome [2]: inactive; outcome [3]: inactive; AC50 [4]: 102 µM (active); outcome [5]: inactive; outcome [6]: inactive; outcome [7]: inactive

Question: With `NS(=O)(=O)C(F)(F)C(F)(F)C(F)(F)C(F)(F)C(F)(F)C(F)(F)F` as the molecule, how does the AC50 [1] read?
Answer: The AC50 was 10.6 µM (active).

Question: And the AC50 [2]?
Answer: Its AC50 is 2.27 µM (active).

Question: What about the outcome [3] of the same molecule?
Answer: The outcome was “inactive”.

Question: And the AC50 [4]?
Answer: The AC50 was 2.66 µM (active).

Question: What about the AC50 [5] of the same molecule?
Answer: Its AC50 is 2.51 µM (active).

Question: What about the AC50 [6] of the same molecule?
Answer: Its AC50 is 4.62 µM (active).

Question: What about the AC50 [7] of the same molecule?
Answer: Its AC50 is 2.27 µM (active).

Question: What does the source list for `OCC(O)CC(F)(F)C(F)(F)C(F)(F)C(F)(F)C(F)(F)C(F)(F)C(F)(F)C(F)(F)F` (stereo not drawn)?
Answer: AC50 [1]: 5.14 µM (active); AC50 [2]: 9.75 µM (active); outcome [3]: inactive; AC50 [4]: 6.73 µM (active); AC50 [5]: 17.6 µM (active); AC50 [6]: 17.7 µM (active); AC50 [7]: 11.8 µM (active)

Question: Which results are given for `NC(=O)C(F)(F)C(F)(F)C(F)(F)F`?
Answer: outcome [1]: inactive; outcome [2]: inactive; outcome [3]: inactive; outcome [4]: inactive; outcome [5]: inactive; outcome [6]: inactive; outcome [7]: inactive

Question: For `OCCCC(F)(F)C(F)(F)C(F)(F)C(F)(F)C(F)(F)C(F)(F)C(F)(F)C(F)(F)F`, which outcome [1] is on record?
Answer: The outcome was “inactive”.

Question: And the outcome [2]?
Answer: Its outcome is “inactive”.

Question: What about the outcome [3] of the same molecule?
Answer: Its outcome is “inactive”.

Question: What about the outcome [4] of the same molecule?
Answer: Its outcome is “inactive”.

Question: What about the outcome [5] of the same molecule?
Answer: Its outcome is “inactive”.

Question: What about the outcome [6] of the same molecule?
Answer: Its outcome is “inactive”.

Question: What about the outcome [7] of the same molecule?
Answer: Its outcome is “inactive”.

Question: What does the source list for `C=CC(=O)OCCC(F)(F)C(F)(F)C(F)(F)C(F)(F)F`?
Answer: outcome [1]: inactive; outcome [2]: inactive; outcome [3]: inactive; AC50 [4]: 88.3 µM (active); outcome [5]: inactive; AC50 [6]: 20.9 µM (active); AC50 [7]: 76.7 µM (active)

Question: For `OCC(F)(F)C(F)(F)C(F)(F)C(F)(F)C(F)(F)C(F)(F)C(F)(F)C(F)(F)CO`, which AC50 [1] is on record?
Answer: Its AC50 is 16.7 µM (active).

Question: And the outcome [2]?
Answer: The outcome was “inactive”.

Question: What about the outcome [3] of the same molecule?
Answer: Its outcome is “inactive”.

Question: And the AC50 [4]?
Answer: The AC50 was 3.96 µM (active).

Question: And the outcome [5]?
Answer: Its outcome is “inactive”.

Question: What about the AC50 [6] of the same molecule?
Answer: The AC50 was 22.2 µM (active).

Question: What about the AC50 [7] of the same molecule?
Answer: Its AC50 is 4.17 µM (active).

Question: For `FC(F)(F)C(F)(F)C(F)(F)C(F)(F)C(F)(F)C(F)(F)CC[Si](Cl)(Cl)Cl`, which outcome [1] is on record?
Answer: The outcome was “inactive”.

Question: Which outcome [1] does the source give for `CO[Si](C)(CCC(F)(F)C(F)(F)C(F)(F)C(F)(F)C(F)(F)C(F)(F)F)OC` here?
Answer: The outcome was “inactive”.

Question: What about the outcome [2] of the same molecule?
Answer: The outcome was “inactive”.

Question: And the outcome [3]?
Answer: The outcome was “inactive”.

Question: And the outcome [4]?
Answer: The outcome was “inactive”.

Question: What about the outcome [5] of the same molecule?
Answer: The outcome was “inactive”.

Question: And the outcome [6]?
Answer: The outcome was “inactive”.

Question: And the outcome [7]?
Answer: The outcome was “inactive”.

Question: With `OCC(O)CC(F)(F)C(F)(F)C(F)(F)C(F)(F)F` (stereo not drawn) as the molecule, how does the outcome [1] read?
Answer: Its outcome is “inactive”.

Question: What about the outcome [2] of the same molecule?
Answer: Its outcome is “inactive”.

Question: What about the outcome [3] of the same molecule?
Answer: The outcome was “inactive”.

Question: What about the outcome [4] of the same molecule?
Answer: Its outcome is “inactive”.

Question: And the outcome [5]?
Answer: Its outcome is “inactive”.

Question: What about the outcome [6] of the same molecule?
Answer: Its outcome is “inactive”.

Question: And the outcome [7]?
Answer: The outcome was “inactive”.
